Compound activity as filed in PubChem.
This is a sample that favours compounds with a hit; in the whole collection about 11% have one here.
BAZ2B block: blocks human BAZ2B | AlphaScreen BAZ2B-H3K14Ac peptide displacement | Potency, µM (doses to about 114 µM), hits mostly inhibitors | hit rate 4.4% among 360,000 | AID 504333; further: nearly all actives have a fitted effect of over 60% in size
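Inhibition is scored as reduced AlphaScreen emission. The BAZ2B/b-H3(5-23)K14Ac complex (50 nM each) in PBS pH 7.4, 0.01% Tween-20 meets compound (up to 110 uM) for 30 min at RT before bead addition.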
G9a block: G9a (human) methyltransferase inhibition | Q96KQ7 | G9a H3K9 monomethylation, AlphaScreen, 2 h | Potency, µM (doses to about 102 µM), usual class: inhibitors | hit rate 8.8% among 350,000; further: nearly all actives have a fitted effect of over 75% in size
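G9a (20 nM) was preincubated 15 min with compound, then reacted 2 h at room temperature with 500 nM biotin-H3K9 peptide and 20 µM SAM. Monomethyl-H3K9 detected by AlphaScreen using anti-H3K9me1 antibody.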
JMJD2A Tudor inh: inhibitors of human JMJD2A Tudor domain. Potency, µM (doses to about 114 µM), most hits filed as inhibitors. AlphaScreen JMJD2A-Tudor / H3K4me3 peptide binding. hit rate 4.4% among 390,000. AID 504339. O75164; further: nearly all actives have a fitted effect of over 50% in size
L3MBTL1 block: L3MBTL1 (human) inhibition | hit rate 0.66% among 230,000 | Q9Y468 | Potency, µM (highest dose often 57.1 µM), hits mostly inhibitors | AlphaScreen L3MBTL1–H3K9me1 peptide binding; further: nearly all actives have a fitted effect of over 60% in size
Target sequence (Q9Y468 whole entry, looked up): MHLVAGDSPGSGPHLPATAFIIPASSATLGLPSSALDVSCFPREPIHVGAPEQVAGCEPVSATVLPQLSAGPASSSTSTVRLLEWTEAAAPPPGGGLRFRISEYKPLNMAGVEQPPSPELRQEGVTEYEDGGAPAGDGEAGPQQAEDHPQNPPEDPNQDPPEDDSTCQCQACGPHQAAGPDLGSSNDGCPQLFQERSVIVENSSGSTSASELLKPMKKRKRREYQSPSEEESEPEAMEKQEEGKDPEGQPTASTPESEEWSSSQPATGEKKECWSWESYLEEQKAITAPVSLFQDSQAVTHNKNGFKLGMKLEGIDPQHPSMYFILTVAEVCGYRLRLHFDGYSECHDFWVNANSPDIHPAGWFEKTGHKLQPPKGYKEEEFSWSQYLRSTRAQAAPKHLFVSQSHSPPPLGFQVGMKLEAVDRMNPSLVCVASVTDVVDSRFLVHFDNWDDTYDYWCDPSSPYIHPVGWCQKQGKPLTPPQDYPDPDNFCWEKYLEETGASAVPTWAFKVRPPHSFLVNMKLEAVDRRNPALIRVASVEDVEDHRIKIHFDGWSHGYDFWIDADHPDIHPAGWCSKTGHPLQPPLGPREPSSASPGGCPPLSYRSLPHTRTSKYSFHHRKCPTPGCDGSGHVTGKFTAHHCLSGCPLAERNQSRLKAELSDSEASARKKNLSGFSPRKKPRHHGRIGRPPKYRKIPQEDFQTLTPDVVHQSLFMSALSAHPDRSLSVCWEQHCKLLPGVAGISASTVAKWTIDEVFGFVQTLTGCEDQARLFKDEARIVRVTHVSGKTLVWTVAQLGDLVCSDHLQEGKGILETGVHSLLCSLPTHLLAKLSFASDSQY
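AlphaScreen assay: L3MBTL1 (50 nM final) was preincubated 30 min at room temperature with biotinylated H3(1-15)K9me1 peptide (75 nM final), then 30 min with library compounds; streptavidin donor and nickel chelate acceptor beads (10 ug/mL final) added, 30 min dark.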
PI5P4K alpha inh: inhibitors of human PI5P4K alpha; hit rate 1.2% among 330,000; max response, %; PI5P4Kalpha enzyme, ADP-Glo luminescence, 60 min; stronger effect = lower value; AID 652105; P48426; active means max response of -50% or lower; inconclusive means between -30% and -50%; inactive means -30% or higher; further: value at the top dose of about 77 µM
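Controls without substrate or without enzyme flank wells where PI5P4Kalpha converts substrate using 5 microM ATP (final). Incubation lasts 60 minutes at room temperature; ADP formed is read by ADP-Glo luminescence.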
HP1b binding inh: HP1-beta chromodomain-methylated histone interaction inhibition; AlphaScreen HP1-beta / biotin-H3K9me3 peptide binding; AID 540317; hit rate 0.56% among 390,000; Potency, µM (top dose mostly 114 µM), hits mostly inhibitors; P83916; further: nearly all actives have a fitted effect of over 70% in size
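Compound inhibition of the preformed complex between 50 nM HP1-beta and 50 nM biotinylated H3K9me3 peptide was read by AlphaScreen. Buffer was PBS pH 7.4 with 0.01% Tween-20. Incubations ran 30 min at room temperature, with 10 ug/mL donor/acceptor beads.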
Hits are given with their value; ! = repeats disagree; [ ] = another dose, or the depositor's remark. Unless noted, the call rests on the fitted dose curve; in most records, active means well fitted inhibition curve with a large enough effect; inconclusive means small, poorly fitted or top-dose-only effect; inactive means no such curve, though single readings can be large or run the other way.

O=C(CS(=O)(=O)Cc1ccccc1)Nc1nnc(C2CCCCC2)s1 was read as BAZ2B block inactive, G9a block 56µM, JMJD2A Tudor inh inactive, L3MBTL1 block inactive and HP1b binding inh inactive.
COc1cc2nc(NCc3ccccc3)n3nc(-c4ccccc4)nc3c2cc1OC was read as BAZ2B block inactive, G9a block inactive, JMJD2A Tudor inh inactive and HP1b binding inh inactive.
`CC(C)Cn1c(-c2ccccc2F)n[nH]c1=S` gave BAZ2B block inactive, G9a block 1.4µM, JMJD2A Tudor inh 4µM, PI5P4K alpha inh inactive and HP1b binding inh inactive.
`Cc1ccccc1N1CC(c2nnc(NC(=O)c3ccco3)s2)CC1=O` (configuration not stated) gave BAZ2B block inconclusive, G9a block 8.91µM, JMJD2A Tudor inh inactive and HP1b binding inh inactive.
Screening COc1ccccc1NS(=O)(=O)c1cc(NC(=O)c2cccs2)ccc1N1CCCC1 returned BAZ2B block inactive, G9a block 1.6µM, JMJD2A Tudor inh inconclusive, L3MBTL1 block inactive, PI5P4K alpha inh inconclusive and HP1b binding inh inconclusive.
For CCNc1ncc2nc(CCc3ccccc3)c(=O)n(Cc3ccc(F)cc3)c2n1 the results were G9a block inactive[0.501 µM].
`COc1ccc(NC2=NCCC(=O)N2Cc2cccs2)cc1` gave BAZ2B block inconclusive, G9a block 45µM, JMJD2A Tudor inh inactive, L3MBTL1 block inactive, PI5P4K alpha inh inactive and HP1b binding inh inactive.
Screening Cc1c(Cl)cccc1NC(=O)Cn1c(=O)cc(C)c2c(C)nn(-c3cccc(F)c3)c21 returned BAZ2B block inactive, G9a block inactive, JMJD2A Tudor inh inactive and HP1b binding inh inactive.
`CN(C(=O)c1ccoc1)c1ccccc1I` gave JMJD2A Tudor inh inactive and HP1b binding inh inactive.
For COCCn1c(=O)c(-c2cccs2)nc2cnc(Oc3cccc(Cl)c3)nc21 the results were G9a block inactive[12.7 µM].
`O=C(Cn1nc2ccccc2n1)N/N=C/c1cc([N+](=O)[O-])ccc1O` gave BAZ2B block 11µM, G9a block inconclusive, JMJD2A Tudor inh inconclusive, L3MBTL1 block 7.9µM, PI5P4K alpha inh inconclusive and HP1b binding inh inactive.
`COc1cc(C2c3c(oc4cc(C)c(C)cc4c3=O)C(=O)N2CCCN2CCOCC2)ccc1O` (configuration not stated) gave BAZ2B block inactive, G9a block 28µM, JMJD2A Tudor inh inactive and HP1b binding inh inactive.
Screening COc1ccc(C(Nc2ccccn2)c2oc(CO)cc(=O)c2O)cc1 (configuration not stated) returned BAZ2B block inconclusive, G9a block 1µM, JMJD2A Tudor inh 8.91µM, L3MBTL1 block inactive, PI5P4K alpha inh inactive and HP1b binding inh inconclusive.
`CC(C)CCn1c(=O)c2cccnc2n(CC(=O)Nc2ccccc2F)c1=O` gave BAZ2B block inactive, G9a block inactive, JMJD2A Tudor inh inactive and HP1b binding inh inactive.
For Cc1ccc(N2C(N)=C(C#N)C(c3cccnc3)C3=C2CCCC3=O)cc1 (configuration not stated) the results were BAZ2B block inactive, G9a block inconclusive, JMJD2A Tudor inh inactive, L3MBTL1 block inactive, PI5P4K alpha inh inactive and HP1b binding inh inactive.
`Cc1ccc(S(=O)(=O)N2CCOCC2)cc1N/N=C(\C#N)c1nc2ccccc2[nH]1` gave BAZ2B block inactive, G9a block 35µM, JMJD2A Tudor inh inactive, L3MBTL1 block inconclusive, PI5P4K alpha inh inactive and HP1b binding inh inactive.
Screening N#CC1=C(N)N(c2ccc(Br)cc2)C2=C(C(=O)CCC2)C1c1cccnc1 (configuration not stated) returned BAZ2B block inactive, G9a block 11.2µM, JMJD2A Tudor inh inactive, L3MBTL1 block inactive[11.4 µM] and HP1b binding inh inactive.
COc1cc(OC)c(N(C)C(=O)c2sc3nc4n(c(=O)c3c2C)CCCCC4)cc1Cl was read as BAZ2B block 50µM, G9a block 14µM, JMJD2A Tudor inh inconclusive and HP1b binding inh inactive.
`COc1ccc(NC(=O)CSc2nnc(-c3ccccc3C)n2N)cc1OC` gave BAZ2B block inactive, G9a block inactive, JMJD2A Tudor inh inactive, L3MBTL1 block inactive, PI5P4K alpha inh inactive and HP1b binding inh inactive.
`O=C(CN1CCN(c2ccc(O)cc2)CC1)Nc1cc([N+](=O)[O-])ccc1Cl` gave BAZ2B block inconclusive, G9a block 5.6µM, JMJD2A Tudor inh inconclusive, L3MBTL1 block inactive, PI5P4K alpha inh inactive and HP1b binding inh inactive.
COc1ccc(CCNC(=O)C(=O)Nc2ccc(C)c(C)c2)cc1 was read as BAZ2B block inactive, G9a block inactive, JMJD2A Tudor inh inactive and HP1b binding inh inactive.
Screening Cc1ccc(NC(=O)CNS(=O)(=O)c2cccs2)cc1F returned BAZ2B block inactive, G9a block 79.4µM, JMJD2A Tudor inh inactive, L3MBTL1 block inactive, PI5P4K alpha inh inactive and HP1b binding inh inactive.
COc1ccc(CNC2CCCc3ccccc32)cc1OC (configuration not stated) was read as BAZ2B block 70.8µM, G9a block inconclusive, JMJD2A Tudor inh 11.2µM, L3MBTL1 block inactive, PI5P4K alpha inh inactive and HP1b binding inh inactive.
For O=C(Nc1ccccc1C(F)(F)F)Nc1c[nH]c(=O)[nH]c1=O the results were BAZ2B block inactive, G9a block inactive, JMJD2A Tudor inh inactive and HP1b binding inh inactive.
For CC(C)(C)N=Cc1c(O)ccc2oc3c(c12)CCCC3 the results were BAZ2B block inactive, G9a block inactive, JMJD2A Tudor inh inconclusive, PI5P4K alpha inh inactive and HP1b binding inh inactive.
CO[C@]12CC(COC(=O)c3cncc(Br)c3)CN(C)[C@@H]1Cc1cn(C)c3cccc2c13 (some centres not stated) was read as G9a block inactive[2.33 µM].
COc1ccc(CNC(=O)c2cnc3n(c2=O)CCS3)cc1 was read as BAZ2B block inactive, G9a block 45µM, JMJD2A Tudor inh inactive, L3MBTL1 block inactive, PI5P4K alpha inh inactive and HP1b binding inh inactive.
CC(C)N1C(=O)S/C(=C/c2ccc3c(c2)n(C)c(=O)n3C)C1=O was read as BAZ2B block inactive, G9a block inactive, JMJD2A Tudor inh inactive, L3MBTL1 block inactive and HP1b binding inh inactive.
`O=C(Nc1ccc(Br)cc1Cl)c1cnccn1` gave BAZ2B block inactive, G9a block inactive, JMJD2A Tudor inh 50µM and HP1b binding inh inactive.
Screening OCc1ccccc1N=c1ssnc1Cl returned BAZ2B block inconclusive, G9a block inactive[2.33 µM] and L3MBTL1 block inactive.
